# HIV RNase H inh-1 = blocks HIV-1 RNase H cleavage of RNA/DNA duplex | P04585 | RT-RNase H RNA/DNA duplex cleavage, fluorescence | inhibition, % at 10 µM | 65,000 tested, 1.9% active | AID 565; in the data active means inhibition above about 50%
# RmlCD inh mix = mixture blocks RmlC and RmlD coupled enzyme activity; RmlC/RmlD coupled enzyme inhibition, 384-well mixture HTS; AID 1532; inhibition, % at 5.5 µM; 110,000 tested, 0.39% active; in the data active means inhibition above about 30%, passing the limit was not always enough; inconclusive means no clear call, values can overlap the other calls
# HIV RNase H inh-2 = confirmation of HIV-1 reverse transcriptase RNase H inhibitors. shares compounds with HIV RNase H inh-1. Recombinant RT RNase H, fluorescent RNA/DNA duplex cleavage. inhibition, % at 10 µM. 1,000 tested, 39% active. AID 651; in the data active means inhibition above about 48%; inconclusive means no clear call, values can overlap the other calls
# Hits are given with their value; 0 = inactive; ? = inconclusive; - = no result given. Shown is part of a subset that was picked to be rich in hits.
SMILES,HIV RNase H inh-1,RmlCD inh mix,HIV RNase H inh-2
COc1ccc(Cc2c(O)nc(SCC(=O)N3CCCCCC3)[nH]c2=O)cc1,-,0,-
CC1(O)c2ccccc2C(=O)N1CCc1ccccc1F (stereo unspecified),89,0,0
C=CCOC(=O)COc1ccc2c(C)c(CC)c(=O)oc2c1,0,0,-
COc1ccccc1NC(=O)CSc1nnc(COc2ccc(Cl)cc2)n1Cc1ccco1,0,0,-
Cc1cccc(OCCOc2ccc(/C=N/NC(=O)Cc3nnc(N)s3)cc2)c1,-,0,-
CC(=O)c1ccc(Nc2ncnc3c2oc2ccccc23)cc1,0,0,-
COCCn1c(SCCN2CCOCC2)nc2c1c(=O)[nH]c(=O)n2C,88,0,60
O=S(=O)(Nc1nc2ccccc2nc1N1CCN(c2ccccc2F)CC1)c1ccc(Cl)cc1,-,0,-
c1cnc2c(C3NCCc4c3[nH]c3ccccc43)cccc2c1 (stereo unspecified),-,0,-
COc1ccccc1N1CCN(C(c2cc3ccc(C)cc3[nH]c2=O)c2nnnn2C2CCCC2)CC1 (stereo unspecified),0,0,-
CN(Cc1ccccc1)C1CC(=O)N(c2ccc(C(=O)O)cc2)C1=O (stereo unspecified),77,0,0
O=C(NCc1ccccc1)c1c(O)c2cccc3c2n(c1=O)CCC3,0,0,-
N#Cc1cc2c(nc1SCC(N)=O)CCCCC2,-,0,-
O=C(NCc1ccc2c(c1)OCO2)c1c(O)c2cccc3c2n(c1=O)CCC3,72,0,0
NC(=O)c1ccccc1NC(=O)NC1CCCCC1,-,0,-
CC(C)NC(=O)c1ccc(CS(=O)(=O)c2ccc(Br)cc2)o1,0,0,-
COc1ccc(Br)cc1C1CC(=O)N2CN(C)CSC2=C1C#N (stereo unspecified),80,0,64
Cn1nnnc1Sc1nc(-c2cccnc2)nc2ccccc12,0,-,-
Cc1ccc(Cn2c(Sc3ncccn3)nc3c2c(=O)[nH]c(=O)n3C)cc1,0,0,-
CCOC(=O)/C(C(N)=NCCCO)=C(/O)c1ccccc1,-,0,-
CCOC(=O)CC(=O)CSc1nc2c(cc1C#N)CCCCC2,0,0,-
CCN1CCN(C(=S)c2ccc(Br)cc2)CC1,-,0,-
CCOC(=O)CSc1nc2cc(OCC)ccc2cc1C#N,0,0,-
O=C(c1ccc2c3c(cccc13)C(=O)N(O)C2=O)N1CCCCC1,80,0,70
Clc1ccccc1-c1nnc2sc(-c3ccc4c(c3)OCO4)nn12,92,0,?
SMILES,HIV RNase H inh-1,RmlCD inh mix,HIV RNase H inh-2
CCCOC(=O)c1c(N)sc2c1CCC2,0,0,-
CCOc1cc2[nH]c(=O)n(CCCCC(=O)NC3CCCCC3)c(=O)c2cc1OCC,0,-,-
N#Cc1c(N)sc(=S)c2c1CCCC2,67,0,0
Cc1ccc(C2NC(=O)c3c(sc4c3CCN(C)C4)N2)o1 (stereo unspecified),0,0,-
CCOC(=O)c1ccc2c(c1)NC(=O)C(N1CCN(c3ccc(OC)cc3)CC1)S2 (stereo unspecified),85,0,0
Cc1c(-c2ccccc2)sc(N)c1C(=O)N1CCOCC1,85,0,0
COc1cc(OC)c(C2CC(=O)N3CN(C)CSC3=C2C#N)cc1OC (stereo unspecified),76,0,57
CC(C)=CCC(C)(C)CNC(=O)NC1CCCCC1,0,?,-
COc1ccc(CNC(=O)CSc2ncnc3nc[nH]c23)cc1,0,0,-
Cc1cc(/C=C(\C#N)C(=O)OCC(=O)NC(=O)NC(C)(C)C)c(C)n1CCC(C)C,-,0,-
CCc1nc(SCC(=O)O)c(C#N)cc1C,-,0,-
Cc1ccc2nc(-c3cccc(NC(=O)c4ccc5c(c4)OCCO5)c3)oc2c1,0,0,-
N#Cc1cc2c(nc1SCC(=O)Nc1sc3c(c1C#N)CCC3)CCCCCC2,-,0,-
Cc1cccc(C(=O)NC(=S)Nc2ccc(S(=O)(=O)N3CCCCC3)cc2)c1,-,0,-
COC(=O)c1cc2c(=O)n3ccccc3nc2n(Cc2cccnc2)c1=N,0,0,-
Cc1c(C(N)=O)sc(N)c1C(=O)OC(C)C,84,0,0
COC(=O)c1ccc2c(c1)C(C)(C)C(/C=C/c1ccc(O)cc1)=[N+]2C,-,0,-
Cc1nc2sc3c(c2c(=O)[nH]1)CCC3,0,0,-
Cn1cc(C2NC(=O)c3c(sc4c3CCCC4)N2)c2ccccc21 (stereo unspecified),69,-,?
CC(=O)/C(C#N)=C1\NC(=O)C(Cc2ccc(C)c(C)c2)S1 (stereo unspecified),-,0,-
CC(C)c1ccc(C2CC(=O)N3CN(C)CSC3=C2C#N)cc1 (stereo unspecified),73,0,65
Cc1cc(C)cc(C(=O)N2CC(C)OC(C)C2)c1 (stereo unspecified),-,0,-
COCCn1c(SCc2c(F)cccc2Cl)nc2c1c(=O)[nH]c(=O)n2C,57,0,0
CCCOc1ccc(C(=O)Nn2c(C)nc3ccccc3c2=O)cc1,72,0,0
Cc1ccc(C(=O)C2CCN(CC(=O)Nc3ccc(N(C)C)cc3)CC2)cc1,0,0,-
SMILES,HIV RNase H inh-1,RmlCD inh mix,HIV RNase H inh-2
O=C1Nc2cc(Cl)ccc2Nc2cscc21,-,0,-
CCc1ccccc1N1CSC2=C(C#N)C(c3cc(OC)c(OC)cc3OC)CC(=O)N2C1 (stereo unspecified),79,0,63
O=C(c1cnsn1)N1CCN(c2ccccn2)CC1,0,0,-
N#Cc1ccccc1NC(=O)Nc1cccs1,0,0,-
CCOC(=O)CNc1c(-c2ccc(Cl)cc2)nc2cnccn12,0,-,-
O=C(Cc1cccs1)Nc1nnc(Cc2ccccc2)s1,-,0,-
Cc1cc(-c2nc3c4c5c(sc4[nH]c(=O)n3n2)CCC5)c(C)o1,81,0,?
CCOC(=O)c1oc2c(CN3CCN(C)CC3)c(O)ccc2c(=O)c1-c1ccccc1OC,0,0,-
NC(=O)c1c(N)sc2c1CCCCC2,73,0,0
CN1CCN(Cc2c(O)ccc3c(-c4ccccc4)cc(=O)oc23)CC1,0,0,-
N#Cc1ccc(OCc2nnc(SCC(=O)N3CCCc4ccccc43)n2-c2ccccc2)cc1,88,0,0
CCCCCn1c(SCCCC)nc2c1c(=O)[nH]c(=O)n2C,71,?,61
COc1cccc2sc(N3CCN(c4nc5ccccc5s4)CC3)nc12,71,0,?
CCOc1cc(C(=O)N2CCOCC2)ccc1OCc1ccccc1,0,0,-
COc1ccccc1OCc1nnc(SCC(=O)NCc2ccco2)n1Cc1ccco1,66,0,0
CC(=O)c1c(C(C)=O)c(C)n(-c2ccc(N)c(C)c2)c1C,-,0,-
